Measurements as given in ChEMBL document CHEMBL3988442, “University of Dundee, Small-Polar-MMV Screening Library” (2021).
Among all 38,000 compounds or so, about 1,200 (3.2%) showed an effect of 50% or more. The median lay at about -58%. This excerpt belongs to a sample that is enriched for strong results.

system: Plasmodium falciparum; assay: Calibr Malaria Delayed Death Assay SOP; type: functional, organism-based; parameters: scale not given: in the data most compounds retested in dose-response had high values; conditions: concentration 4.99e-06 (unit not given; other assays of the set use mol/L)

| Compound | Percent Effect |
| --- | --- |
| Cc1cnn(CCNCc2ccc(OCc3cscn3)cc2)c1 | -21.22% |
| COc1ccc(CN2C[C@@H]3COC[C@@H](CC(=O)N4CCCC4)[C@@H]3C2)cc1.O=C(O)C(F)(F)F | -28.59% |
| CC1(C)CC(=O)c2cnc3nc(N4CCCCC4)nc(O)c3c2C1 | -100.7% |
| CN1CCCC1CCn1ccnc1-c1nc(-c2ccccc2)no1 (centres undefined) | 57.38% |
| CCN(CC)Cc1ccccc1NC(=O)N(C)Cc1ccc(OC)cc1 | 39.65% |
| CCn1cc(-c2nn3c(C(C)C)nnc3s2)c(C)n1 | -104% |
| CCN(CC)C(=O)COc1ccnc2cc(OC)ccc12 | -91.77% |
| O=C1CC2(CCCC2)CC(=O)N1Cc1nc2ncccn2n1 | -57.36% |
| CCOc1cccc(C(=O)N(CCC#N)Cc2ccccn2)c1 | -89.54% |
| O=C(CCc1ccccn1)N1CCCC(N2CCNC2=O)C1 (centres undefined) | -153% |
| COC(=O)c1cc2c(=O)n(C3CC3)ccc2nc1C | -61.53% |
| Cn1ccnc1CN1CCC(F)(F)C2(CCN(c3cnccn3)C2)C1.O=C(O)C(F)(F)F (centres undefined) | -1.841% |
| Cc1cc(N(C)CCN(C)C2CCCC2)n2nc(C)cc2n1 | 53.42% |
| O=C(NCc1ncc[nH]1)c1c(F)cccc1I | -135.9% |
| c1cc(-c2c[nH]nc2C2CCCCC2)nc(N2CCCCCC2)n1 | -3.373% |
| N#CC1COCCN1C(=O)c1ccc2cc[nH]c2c1 (centres undefined) | -76.07% |
| Cc1cc(-c2cnn(CCNC(=O)Cc3ccccn3)c2C2CC2)on1 | -41.77% |
| CC(C)N1C(=O)C2(CCN(C)CC2)c2cc(F)ccc21.Cl | -16.08% |
| COc1c(C)cnc(CSc2nnc(NC3CC3)s2)c1C | -80.23% |
| Cc1cc(CN2CCC(C3CCN(CCc4ccccc4)CC3)C2)[nH]n1 (centres undefined) | 93.56% |
| CS(=O)(=O)CCCN(CCCO)C1CCc2ccccc21 (centres undefined) | -127.8% |
| CN1C(Cn2cccn2)C[C@@H]2CN(Cc3ccccn3)CC[C@@H]21.O=C(O)C(F)(F)F.O=C(O)C(F)(F)F.O=C(O)C(F)(F)F.O=C(O)C(F)(F)F (some centres undefined) | 41.52% |
| Cc1nc2sccn2c1CNc1ccc(C(=O)O)cc1 | -70.26% |
| FC(F)(F)c1cc(-c2cccs2)nc(N2CCN3CCCC3C2)n1 (centres undefined) | -49.64% |
| CC(NCC1(N(C)C)CCOCC1)c1ccc(SC(F)F)cc1 (centres undefined) | 51.19% |

| Compound | Percent Effect |
| --- | --- |
| Cc1cc(C)cc(C(=O)NCCS(=O)(=O)N2CCSCC2)c1 | -110.6% |
| CCCOC1Sc2nnc(C)n2N=C1c1ccccc1 (centres undefined) | -105.9% |
| Cc1ncc2c(n1)CN(Cc1nc3ccccc3o1)CC2 | -59.98% |
| N#Cc1ccc(C2CC(=O)Nc3c2cnn3C2CCCC2)cc1 (centres undefined) | 52.33% |
| Fc1cccnc1N1CCC(NCc2cccc3cn[nH]c23)C1 (centres undefined) | -62.75% |
| CCN(CC)C(=O)c1nnsc1-c1ccc(C)cc1 | -12.06% |
| CN(C)S(=O)(=O)N1CCOCC1CC(=O)NCCOc1ccccc1 (centres undefined) | -2.235% |
| Cc1cnn(CCNCc2nccn2Cc2ccccc2)c1 | 81.96% |
| Cc1nc[nH]c1CN1CCN(C(=O)CN2CCCC2)[C@H]2CS(=O)(=O)C[C@H]21 | -125.3% |
| CC1c2ncc(CNC(=O)C3CC3)n2CCN1Cc1ccccn1.O=C(O)C(F)(F)F.O=C(O)C(F)(F)F (centres undefined) | -38.32% |
| COc1ccc(C(C)=O)cc1CN1CCn2cccc2C1C (centres undefined) | -51.16% |
| CCN(CC)S(=O)(=O)NC1CCCc2nc(-c3ccccc3)ncc21 (centres undefined) | -18.05% |
| CCCc1cncnc1N1CCC2(CCC(=O)N(C3CCCC3)C2)CC1 | 27.32% |
| CS(=O)(=O)N1CCC(CNC(=O)C2CCC2)CC1 | -20.15% |
| COc1c(CNC2CCc3cc(F)ccc32)c(C)nn1C.Cl (centres undefined) | 26.33% |
| Cc1ccc(C(CNCc2cccc3c2OCO3)N2CCOCC2)o1 (centres undefined) | 65.56% |
| Cc1cccc(CN2CCC(NS(C)(=O)=O)CC2)n1 | -83.22% |
| CCOC(=O)C1=NOC(Cc2cc(OC)c3c(c2)OCO3)C1 (centres undefined) | -124.2% |
| O=C(NC1CC1)c1cc2c(s1)CCN2C(=O)C1CC1 | -64.25% |
| O=C(NCCc1coc(-c2ccccc2)n1)NC1CC1 | -110.7% |
| COCc1nc(N2CC[C@H](N(C)C)C2)c2cnn(C)c2n1 | -79.09% |
| Cc1cc(C)c(Cn2cncn2)cc1CN1CC[C@H]2CC[C@@H](C1)N2 | 12.41% |
| O=C1CC(CNc2cncc(Cl)n2)c2ccccc2N1 (centres undefined) | 64.58% |
| CCc1cc(C(C)Nc2nc(-c3cccnc3)nc3c2CNC3)on1 (centres undefined) | -34.82% |
